This is an account of results in PubChem BioAssay (Tox21).

Test [1] is described as follows: qHTS assay for small molecules that induce genotoxicity in human embryonic kidney cells expressing luciferase-tagged ATAD5 (AID 651632). Also: nearly all actives have a fitted effect of over 15% in size. Also: potency is read from the fitted curve at half-maximal effect. An outline of the steps:
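Luminescence read-out: after 16 hr compound exposure at 37C, ATAD5-luciferase HEK293T cells received Amplite, 30 min RT, then CCD imaging. A rise in signal marks genotoxic stress.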
(qHTS replaces the single test concentration by a dilution series.)

Test [2] is described as follows: qHTS assay for small molecule agonists of the p53 signaling pathway - cell viability (AID 651633; calls by dose curve; also: nearly all actives have a fitted effect of over 30% in size; also: potency is read from the fitted curve at half-maximal effect). Summed up: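 p53RE-bla cells were treated with compound for 16 hours at 37 C. Cytotoxicity was then measured as CellTiter-Glo luminescence after 30 min at room temperature.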
Test [3] can be described thus: qHTS assay for small molecules that induce genotoxicity in human embryonic kidney cells expressing luciferase-tagged ATAD5 - cell viability (AID 651634; calls by dose curve; also: nearly all actives have a fitted effect of over 25% in size; also: potency is read from the fitted curve at half-maximal effect). An outline of the steps: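 HEK293T ATAD5-luc cells, 2,000/well; compound 15.5 hr, 37C/5% CO2; CellTiter-Fluor 30 min, 37C; fluorescence read.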
The nature of test [4]: qHTS assay for small molecule disruptors of the mitochondrial membrane potential - cell viability (AID 720634; calls by dose curve;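 also: human HepG2 liver cancer cells; series mostly up to about 83 µM; nearly all actives have a fitted effect of over 20% in size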). Summed up: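 Luminescence from CellTiter-Glo (ATP content) gave viability in HepG2 cells, read in the same wells as the MMP dye assay after 1 hr compound exposure at 37 C.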
Test [5] is described as follows: qHTS assay to test for compound auto fluorescence at 535 nm (green) in HepG2 cells (AID 720675).
Test [6] in a line: qHTS assay to test for compound auto fluorescence at 460 nm (blue) in HEK293 cells (AID 720678). An outline of the steps: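 HEK293 cells (2,000/well, medium with 10% dialyzed FBS) attached 4-5 hr, then exposed to compound overnight at 37C, 5% CO2. Blue fluorescence read at 405/460 nm, with triamterene as reference fluorophore.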
Test [7] is described as follows: qHTS assay to test for compound auto fluorescence at 590 nm (red) in HEK293 cells (AID 720679). Summed up:
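HEK293 cells (2,000/well, 10% dialyzed FBS) attached 4-5 hr, then dosed with compound or DMSO and incubated overnight at 37C, 5% CO2. Red fluorescence read at 540/590 nm, Rose Bengal sodium as reference fluorophore.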

Test [8] in a line: qHTS assay to test for compound auto fluorescence at 590 nm (red) in HepG2 cells (AID 720674). An outline of the steps:
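Seeding: 2,000 HepG2 cells/well, MEM/10% FBS, overnight 37 C. Dosing: compound vs DMSO. Incubation: 1 hr, 37 C, 5% CO2. Read: fluorescence 540 ex/590 em, Rose Bengal sodium as red reference.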

Test [9] is described as follows: qHTS assay for small molecule disruptors of the mitochondrial membrane potential (AID 720635). Also: potency is read from the fitted curve at half-maximal effect. Summed up: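 HepG2 cells exposed to compound 1 hr at 37C, then Mito-MPS dye 30 min. Ratio read of aggregate (540/590 nm) versus monomer (490/535 nm) fluorescence.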

Each structure is given as a SMILES string. Records with an inconclusive call do not appear. The source made the active and inactive calls. Unless noted, calls follow the shape of the dose curve; as a rule, active = well fitted curve in the direction sought with a large enough effect in the repeat runs; inconclusive = weak or mixed curves; inactive = no such curve, though single readings can be large; an effect the other way counts as inactive or inconclusive.

Regarding `C#CCOc1ccc2c(C)cc(=O)oc2c1`, the Potency result in [1], in test [2], in test [3], in test [4], in [5] and in [6] was “inactive” in each case. In test [7], the Potency entry was “inactive”.
As for `O=C(O)CC/C=C\CC[C@@H]1[C@@H](N2CCCCC2)[C@@H](O)C[C@@H]1OCc1ccc(-c2ccccc2)cc1`, the Potency result in [1], in [2], in test [3], in test [4], in test [8] and in test [5] was “inactive” in each case. The Potency result in test [6] and in test [7] was “inactive” in each case.
With `CN1CCC(OC(=O)C(Oc2ccc(Cl)cc2)Oc2ccc(Cl)cc2)CC1`, the Potency entry in test [1], in test [2], in test [3], in [4], in test [8] and in [5] was “inactive” each time. In addition, the Potency entry in test [6] and in [7] was “inactive” throughout.
With `C[C@H](N)C(=O)N[C@@H](C)P(=O)(O)O`, the Potency entry in test [1], in test [2], in test [3], in test [4], in test [5] and in [6] was “inactive” in each case. Besides, in [7], the Potency result was “inactive”.
Take `O=C(O)c1nc(=O)[nH]c(=O)[nH]1`: the Potency result in test [1], in [2], in test [3], in test [4], in [5] and in [6] was “inactive” each time. For the same compound, the Potency entry in test [7] is “inactive”.
With `NNc1nnc(Cc2ccncc2)c2ccccc12`, the Potency entry in test [1], in test [2], in [3], in [4], in [8] and in [5] was “inactive” in each case. Further, the Potency entry in test [6] and in test [7] was “inactive” in each case.
In the case of `CC[N+](C)(C)Cc1ccccc1Br`, the Potency result in test [1], in test [2], in test [3], in test [9], in test [8] and in [5] was “inactive” each time. For the same compound, the Potency entry in test [6] and in [7] was “inactive” in each case.
`OC[C@H]1O[C@@H](n2cnc3c2NC=NC[C@H]3O)C[C@@H]1O`: the Potency entry in test [1], in test [2], in [3], in [4], in test [8] and in [5] was “inactive” in each case. The Potency result in [6] and in test [7] was “inactive” in each case.
On to `O=C1NC(=O)[C@H]2[C@@H]1[C@@H]1C=C[C@H]2C1`, for which the Potency result in test [1], in test [2], in [3], in test [4], in test [8] and in test [5] was “inactive” in each case. Further, the Potency entry in [6] and in test [7] was “inactive” each time.
With `COc1cc(-c2ccc(-[n+]3nc(-c4ccccc4)nn3-c3ccc([N+](=O)[O-])cc3)c(OC)c2)ccc1-[n+]1nc(-c2ccccc2)nn1-c1ccc([N+](=O)[O-])cc1`, the Potency was 5.96 µM (active) in [1], 11.9 µM (active) in test [2] and 29.8 µM (active) in [3]. In addition, the Potency result in test [4], in test [8], in test [5], in test [6] and in [7] was “inactive” throughout.
As for `CN(C)CCC=C1c2ccccc2C(C)(C)c2ccccc21`, the Potency entry in test [1], in test [2], in [3], in [4], in test [8] and in [5] was “inactive” each time. The Potency result in test [6] and in test [7] was “inactive” in each case.
For the compound `CC1(C)[C@@H]2CC[C@@]1(C)[C@H](OC(=O)CSC#N)C2`, the Potency result in test [1], in test [2], in [3], in test [4], in test [5] and in [6] was “inactive” throughout. Further, the Potency result in test [7] was “inactive”.
On to `CC(C)CCC[C@@H](C)[C@H]1CC(=O)C2=C3CC[C@H]4C[C@@H](O)CC[C@]4(C)[C@H]3CC[C@@]21C`, for which the Potency result in [1], in [2], in [3], in test [4], in [8] and in [5] was “inactive” in each case. Further, the Potency entry in test [6] and in test [7] was “inactive” in each case.
For the compound `N[C@H](CCC(=O)O)C(=O)O`, the Potency result in test [1], in test [2], in [3], in test [4], in test [8] and in test [5] was “inactive” each time. Besides, the Potency result in [6] and in test [7] was “inactive” throughout.
Turning to `CCN(CC)CCOc1ccccc1OC`, the Potency result in test [1], in [2], in test [3], in test [4], in test [8] and in test [5] was “inactive” each time. Further, the Potency result in test [6] and in test [7] was “inactive” in each case.
On to `CC(C)(C)CC(C)(C)c1cc(Cc2cc(C(C)(C)CC(C)(C)C)cc(-n3nc4ccccc4n3)c2O)c(O)c(-n2nc3ccccc3n2)c1`, for which the Potency result in [1], in test [2], in test [3], in test [4], in test [8] and in [5] was “inactive” throughout. The Potency result in [6] and in [7] was “inactive” throughout.
Take `CO[C@H]1C=CO[C@@]2(C)Oc3c(C)c(O)c4c(O)c(c(/C=N/N5CCN(C6CCCC6)CC5)c(O)c4c3C2=O)NC(=O)/C(C)=C\C=C[C@H](C)[C@H](O)[C@@H](C)[C@@H](O)[C@@H](C)[C@H](OC(C)=O)[C@@H]1C`: the Potency result in test [1], in test [8], in test [5], in test [6] and in test [7] was “inactive” in each case. For the same compound, the Potency in [2] was 26.6 µM (active); in test [3], 21.1 µM (active); in test [9], 1.19 µM (active).
